Source: PubChem BioAssay (NCI)
This is part of a sample that, as a whole, favours compounds with a hit. Of some 83,000 tested, about 20% had one in any assay.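 Compound tested at a single concentration for 48 hours in 96-well plates; a percent growth value below 10 was scored as active.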 Active and inactive are the calls of the source.

Key:
Assay in all cases: NCI-60 one-dose screen, 48 h (100 = growth as untreated, 0 = no growth, -100 = all killed)
Details in all cases: 10 µM unless noted
HCT-15 colon = test system: HCT-15 colon
HT29 colon = test system: HT29 colon
SNB-75 CNS = test system: SNB-75 CNS
SNB-19 CNS = test system: SNB-19 CNS
U251 CNS = test system: U251 CNS
PC-3 prostate = test system: PC-3 prostate
SK-MEL-5 melanoma = test system: SK-MEL-5 melanoma
UACC-62 melanoma = test system: UACC-62 melanoma
LOX IMVI melanoma = test system: LOX IMVI melanoma
SK-MEL-28 melanoma = test system: SK-MEL-28 melanoma

Measured: growth

C[C@@H](CO)[C@@H]1CCC=C2CC[C@]3(C)[C@H](CC[C@@H]4[C@@]5(C)CCCNC(C)(C)[C@@H]5CC[C@]43C)[C@H]21
active: HCT-15 colon -5.42% | HT29 colon 1.93% | LOX IMVI melanoma -52.2%
inactive: SNB-75 CNS 92.3% | SNB-19 CNS 88.4% | U251 CNS 18.8% | PC-3 prostate 47.1% | SK-MEL-5 melanoma 72.2% | UACC-62 melanoma 80.3% | SK-MEL-28 melanoma 70.5%

COc1ccc(Nc2ncc(Br)c(NCCCNC(=O)C3CCCC3)n2)cc1
inactive: HCT-15 colon 37.1% | HT29 colon 47.5% | SNB-75 CNS 51.1% | SNB-19 CNS 35.2% | U251 CNS 27.2% | PC-3 prostate 44% | SK-MEL-5 melanoma 67.5% | UACC-62 melanoma 46.2% | LOX IMVI melanoma 11% | SK-MEL-28 melanoma 57.2%

O=C(CN1C(=O)NC2NC(=O)NC21)N/N=C/c1ccccc1[N+](=O)[O-] (stereo not given)
inactive: HCT-15 colon 103% | HT29 colon 112% | SNB-75 CNS 83.3% | SNB-19 CNS 96.8% | U251 CNS 107% | PC-3 prostate 101% | SK-MEL-5 melanoma 99.3% | UACC-62 melanoma 90.1% | LOX IMVI melanoma 102% | SK-MEL-28 melanoma 107%

[O-]/[N+](=C\c1ccc(-n2cc(Cc3ccccc3Cc3cn(-c4ccc(/C=[N+](/[O-])c5ccccc5)cc4)nn3)nn2)cc1)c1ccccc1
inactive: HCT-15 colon 98.8% | HT29 colon 101% | SNB-75 CNS 91.9% | SNB-19 CNS 96.7% | U251 CNS 107% | PC-3 prostate 103% | SK-MEL-5 melanoma 105% | UACC-62 melanoma 94.7% | LOX IMVI melanoma 87.9% | SK-MEL-28 melanoma 110%

COc1ccc(/C=C(\C#N)n2nnc3cc(F)c(F)cc32)cc1
inactive: HCT-15 colon 29.9% | SNB-75 CNS 70.9% | SNB-19 CNS 59.1% | U251 CNS 72.4% | PC-3 prostate 41.2% | SK-MEL-5 melanoma 52.2% | UACC-62 melanoma 29.6% | LOX IMVI melanoma 47.1% | SK-MEL-28 melanoma 58.1%
active: HT29 colon 6.99%

Cc1sc2nc(NCCc3c[nH]c4ccc(Cl)cc34)[nH]c(=O)c2c1C
inactive: HT29 colon 19.6% | SNB-75 CNS 23.5% | SNB-19 CNS 63.8% | U251 CNS 32.3% | PC-3 prostate 29.2% | SK-MEL-5 melanoma 50.4% | UACC-62 melanoma 42.3% | LOX IMVI melanoma 26.5% | SK-MEL-28 melanoma 70.1%
active: HCT-15 colon 7.96%

COC(=O)C1Cc2ccccc2CN1C(=O)c1ccc2c(c1)Cc1ccccc1-2 (stereo not given)
active: SK-MEL-5 melanoma -39.9% [50 µM]
inactive: HCT-15 colon 22.4% [50 µM] | HT29 colon 23.1% [50 µM] | SNB-75 CNS 60.8% [50 µM] | SNB-19 CNS 43.7% [50 µM] | U251 CNS 32.3% [50 µM] | PC-3 prostate 21.2% [50 µM] | UACC-62 melanoma 33.3% [50 µM] | LOX IMVI melanoma 35.8% [50 µM] | SK-MEL-28 melanoma 47.8% [50 µM]

CCN(CC)S(=O)(=O)c1ccc(S(=O)(=O)N2CCC[C@@H](C(=O)N3CCN(c4nc(C(C)C)no4)CC3)C2)cc1
inactive: HCT-15 colon 92.2% | HT29 colon 87.8% | SNB-75 CNS 56.4% | SNB-19 CNS 64.2% | U251 CNS 85.3% | PC-3 prostate 76.2% | SK-MEL-5 melanoma 17.2% | UACC-62 melanoma 59.7% | LOX IMVI melanoma 54% | SK-MEL-28 melanoma 91%

COc1ccc(C(O)c2cc3c(N)c(C(=O)Nc4cccc(Br)c4)sc3nc2C)cc1 (stereo not given)
active: HCT-15 colon 7.7% | HT29 colon 8.32% | SK-MEL-5 melanoma -72.9%
inactive: SNB-75 CNS 24.4% | SNB-19 CNS 24.6% | U251 CNS 15.7% | PC-3 prostate 15.6% | UACC-62 melanoma 13.5% | LOX IMVI melanoma 15.5% | SK-MEL-28 melanoma 50.7%

CS(=O)(=O)Nc1cc(-c2ccc3ncnc(Nc4ccc5c(cnn5Cc5ccc(F)cc5)c4)c3c2)cnc1Cl
active: SNB-75 CNS -10.1%
inactive: HCT-15 colon 82.1% | HT29 colon 53.3% | SNB-19 CNS 47% | U251 CNS 37.2% | PC-3 prostate 38.2% | SK-MEL-5 melanoma 13.9% | UACC-62 melanoma 21% | LOX IMVI melanoma 18.3% | SK-MEL-28 melanoma 16.7%

COc1cc2oc(-c3cccc(NC(=O)c4ccccc4)c3)cc(=O)c2c(OC)c1OC
inactive: HCT-15 colon 65.2% | HT29 colon 77.1% | SNB-75 CNS 77.4% | SNB-19 CNS 91.4% | U251 CNS 83.7% | PC-3 prostate 53.1% | SK-MEL-5 melanoma 63.2% | UACC-62 melanoma 66.8% | LOX IMVI melanoma 61.7% | SK-MEL-28 melanoma 73.2%

Oc1c(Br)cc(Br)c2ccc(Cn3cc(-c4ccc(C(F)(F)F)cc4)nn3)nc12
inactive: HCT-15 colon 25.2% | HT29 colon 59% | SNB-75 CNS 77.2% | SNB-19 CNS 94% | U251 CNS 102% | PC-3 prostate 77.6% | SK-MEL-5 melanoma 98.2% | UACC-62 melanoma 67.8% | LOX IMVI melanoma 11.5% | SK-MEL-28 melanoma 48.1%

Cc1ccc2c(c1)=C/C(=C\c1cc(-c3ccccc3)oc1O)C(=O)N=2
inactive: HCT-15 colon 97.6% | HT29 colon 108% | SNB-75 CNS 93.5% | SNB-19 CNS 107% | U251 CNS 109% | PC-3 prostate 96.3% | SK-MEL-5 melanoma 105% | UACC-62 melanoma 101% | LOX IMVI melanoma 94.4% | SK-MEL-28 melanoma 104%

O=C1/C(=C\c2ccc3nccnc3c2)SC(=S)N1CCc1ccc(O)cc1
inactive: HCT-15 colon 78.3% | HT29 colon 112% | SNB-75 CNS 66% | SNB-19 CNS 94% | U251 CNS 99.3% | PC-3 prostate 89.7% | SK-MEL-5 melanoma 98.7% | UACC-62 melanoma 84.5% | LOX IMVI melanoma 79.4% | SK-MEL-28 melanoma 103%

COc1ccc(-c2nc3c(ncc4ccc(=O)[nH]c43)s2)cc1
inactive: HCT-15 colon 73.6% | HT29 colon 81.1% | SNB-75 CNS 102% | SNB-19 CNS 105% | U251 CNS 81.6% | PC-3 prostate 83.4% | SK-MEL-5 melanoma 74.3% | UACC-62 melanoma 88.1% | LOX IMVI melanoma 52% | SK-MEL-28 melanoma 87.6%

CCOC(=O)c1ccc(NC(=O)c2nc(-c3cc(OC)c(OC)c(OC)c3)n(-c3ccc(Cl)cc3)n2)cc1
inactive: HCT-15 colon 93.2% | HT29 colon 89.9% | SNB-75 CNS 81% | SNB-19 CNS 88.8% | U251 CNS 93.8% | PC-3 prostate 77.5% | SK-MEL-5 melanoma 63.6% | UACC-62 melanoma 77.7% | LOX IMVI melanoma 91.8% | SK-MEL-28 melanoma 95%

Clc1cccc(Nc2ncnc3ccc(-c4cnc5[nH]ccc5c4)cc23)c1
inactive: HCT-15 colon 69.4% | HT29 colon 54.1% | SNB-75 CNS 84.7% | SNB-19 CNS 82.3% | U251 CNS 72.9% | PC-3 prostate 70.5% | SK-MEL-5 melanoma 75.4% | UACC-62 melanoma 90.2% | LOX IMVI melanoma 86.2% | SK-MEL-28 melanoma 96%

N#CC1=C(N)Oc2c(ccc3ccccc23)C1c1ccccc1 (stereo not given)
inactive: SNB-75 CNS 35.6% | SNB-19 CNS 26.6% | UACC-62 melanoma 26.9% | SK-MEL-28 melanoma 49.4%
active: HCT-15 colon 8.12% | HT29 colon -2.07% | U251 CNS 9.37% | PC-3 prostate 6.19% | SK-MEL-5 melanoma 4.54% | LOX IMVI melanoma 7.97%

O=C(/C=C/c1cccc(Cl)c1)c1cccc(OCCCOc2cccc(C(=O)/C=C/c3cccc(Cl)c3)c2)c1
inactive: HCT-15 colon 98.1% | HT29 colon 96.6% | SNB-75 CNS 81.7% | SNB-19 CNS 101% | U251 CNS 75.5% | PC-3 prostate 100% | SK-MEL-5 melanoma 100% | UACC-62 melanoma 80.6% | LOX IMVI melanoma 63.5% | SK-MEL-28 melanoma 108%

COc1ccc(C/C(C)=C(\c2ccc(Cl)cc2)c2ccc(OCCN3CCCCC3)cc2)cc1
inactive: HCT-15 colon 84.3% | HT29 colon 81.2% | SNB-75 CNS 89.3% | SNB-19 CNS 93.5% | U251 CNS 92.1% | PC-3 prostate 94.6% | SK-MEL-5 melanoma 107% | UACC-62 melanoma 83.8% | LOX IMVI melanoma 104% | SK-MEL-28 melanoma 101%

C#Cc1c2c(c(OC)c3c1OCO3)[C@H]([C@H]1OC(=O)c3c1ccc(OC)c3OC)N(C)CC2
inactive: HCT-15 colon 60.7% | HT29 colon 60.7% | SNB-75 CNS 85.8% | SNB-19 CNS 92.7% | U251 CNS 87.9% | PC-3 prostate 76.5% | SK-MEL-5 melanoma 93.4% | UACC-62 melanoma 75.6% | LOX IMVI melanoma 79.7% | SK-MEL-28 melanoma 95.1%

O=C1/C(=C/c2ccc([N+](=O)[O-])cc2)COc2ccc(O)cc21
active: HT29 colon 4.43% | LOX IMVI melanoma 1.76%
inactive: HCT-15 colon 28.3% | SNB-75 CNS 83.4% | SNB-19 CNS 91.4% | U251 CNS 66.1% | PC-3 prostate 88.3% | SK-MEL-5 melanoma 94% | UACC-62 melanoma 76.3% | SK-MEL-28 melanoma 108%

O=S(=O)(NCCCNc1nccc(-c2c(-c3ccc(F)c(O)c3)nc3occn23)n1)c1ccc(Cl)cc1
inactive: HCT-15 colon 73.2% | HT29 colon 54.4% | SNB-75 CNS 95.6% | SNB-19 CNS 97% | U251 CNS 94% | PC-3 prostate 56.8% | SK-MEL-5 melanoma 33.2% | UACC-62 melanoma 11.7% | LOX IMVI melanoma 36.2% | SK-MEL-28 melanoma 30%

COc1ccc(-c2cc(-c3ccc(Cl)cc3)c(C#N)c(=O)n2Cc2ccc(C(=O)Nc3ccccc3N)cc2)cc1
inactive: HCT-15 colon 68.2% | HT29 colon 107% | SNB-75 CNS 55.9% | SNB-19 CNS 80.2% | U251 CNS 88.7% | PC-3 prostate 79.6% | SK-MEL-5 melanoma 80.9% | UACC-62 melanoma 49.5% | LOX IMVI melanoma 69.3% | SK-MEL-28 melanoma 70%

Clc1ccc2c(c1)C(c1c[nH]c3ccccc13)(c1c[nH]c3ccccc13)CCO2
active: HT29 colon -46.2%
inactive: HCT-15 colon 87.1% | SNB-75 CNS 68.4% | SNB-19 CNS 97.4% | U251 CNS 46.8% | PC-3 prostate 35.3% | SK-MEL-5 melanoma 83.8% | UACC-62 melanoma 57% | LOX IMVI melanoma 79.4% | SK-MEL-28 melanoma 95.3%

Clc1ccc(/C=N\N=C\c2ccc(Cl)c(Cl)c2)cc1Cl
active: HCT-15 colon 7.55%
inactive: HT29 colon 32.3% | SNB-75 CNS 123% | SNB-19 CNS 95.1% | U251 CNS 76.3% | PC-3 prostate 71% | SK-MEL-5 melanoma 93.8% | UACC-62 melanoma 84.1% | LOX IMVI melanoma 72.4% | SK-MEL-28 melanoma 101%
